The list is not random: actives were taken first. Their share in the collection is about 7.5%.
ELG1 genotoxic: qHTS screen for small molecules that induce genotoxicity in human embryonic kidney (HEK293T) cells expressing luciferase-tagged ELG1 | actives 1.3% (n = 330,000) | HEK293T ELG1-luciferase reporter, luminescence, 16 h | AID 504466, 2011 | Potency, µM (highest dose often 46 µM), without a hit: top-dose activity change, positive = activation, actives largely listed as activators; note: % of control where 0% means no effect; nearly all actives have a fitted effect of over 60% in size
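DMSO vehicle served as control against compound-treated ELG1-luciferase HEK293T cells; exposure lasted 16 hr at 37 °C and 5% CO2, followed by ONE-Glo luminescence detection after 30 min.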
Rab9 promoter act: qHTS Assay for Rab9 Promoter Activators; Huh7 Rab9 promoter-luciferase reporter, luminescence, 24 h; Potency, µM (series often up to 9.22 µM), inactives show at the highest dose activation, negative = inhibition, usual class: activators; actives 2.8% (n = 320,000); note: % of control where 0% means no effect; nearly all actives have a fitted effect of over 60% in size
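Stable Rab9-luc Huh7, 1500 cells/well, 2 h settle; cmpd in DMSO, 24 h, 37 °C/5% CO2; luciferase reagent 10 min RT; luminescence.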
FLuc counter: qHTS profiling assay for firefly luciferase inhibitor/activator using purifed enzyme and Km concentrations of substrates (counterscreen for miR-21 project). Luciferin 4-monooxygenase (Photinus pyralis), P08659. actives 6.9% (n = 360,000). Potency, µM (top dose mostly 57.5 µM), without a hit: at the top dose activity change, negative = inhibition, actives largely listed as inhibitors. purified FLuc, Km substrates, luminescence inhibition. AID 588342, 2011;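 note: plate controls were vehicle for no effect and reference inhibitor for full effect; nearly all actives have a fitted effect of over 55% in size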
Target sequence (P08659 whole entry, looked up): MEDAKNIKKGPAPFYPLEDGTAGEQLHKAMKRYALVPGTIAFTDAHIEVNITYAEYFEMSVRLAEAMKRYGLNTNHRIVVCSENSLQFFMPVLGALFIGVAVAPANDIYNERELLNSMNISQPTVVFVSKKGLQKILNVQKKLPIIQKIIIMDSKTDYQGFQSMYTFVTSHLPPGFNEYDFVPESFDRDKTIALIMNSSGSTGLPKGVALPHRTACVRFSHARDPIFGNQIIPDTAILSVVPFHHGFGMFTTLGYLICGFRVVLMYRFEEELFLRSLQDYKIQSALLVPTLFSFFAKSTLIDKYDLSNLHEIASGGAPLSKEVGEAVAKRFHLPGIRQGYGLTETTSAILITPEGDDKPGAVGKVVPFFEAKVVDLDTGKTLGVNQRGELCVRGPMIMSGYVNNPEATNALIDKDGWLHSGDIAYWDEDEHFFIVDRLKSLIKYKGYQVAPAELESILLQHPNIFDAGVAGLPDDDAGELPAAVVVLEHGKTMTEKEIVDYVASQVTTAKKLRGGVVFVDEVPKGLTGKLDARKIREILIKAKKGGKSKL
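Purified P. pyralis luciferase, 10 nM final, with Km-level 10 uM D-luciferin and 10 uM ATP in 50 mM Tris acetate pH 7.5, 10 mM Mg acetate, 0.01% Tween-20, 0.05% BSA; 6-point qHTS titration about 60 µM downward; luminescence read.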
NPC1 prom act: qHTS Assay for NPC1 Promoter Activators | Potency, µM (highest dose often 9.22 µM), for inactives: at the top dose activation, usual class: activators | Huh7 NPC1 promoter luciferase reporter, 24 h | actives 2.4% (n = 320,000); note: % of control where 0% means no effect; nearly all actives have a fitted effect of over 60% in size
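Stable NPC1-promoter luciferase Huh7 line; cpd (DMSO) 24 h, 37 °C, 5% CO2; Amplite luciferase reagent 10 min RT; luminescence readout. qHTS format.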
SMN2 splice up: qHTS Assay for Enhancers of SMN2 Splice Variant Expression; actives 2.8% (n = 210,000); Potency, µM (highest dose often 46.1 µM), for inactives: top-dose activity change, positive = activation, usual class: activators; HEK293 SMN2-luciferase splicing reporter, luminescence, 30-36 h; AID 1458, 2008; note: % of control where 0% means no effect; nearly all actives have a fitted effect of over 55% in size
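HEK293 cells carry an SMN2 minigene-luciferase reporter in which exon 7 inclusion puts luciferase in frame. Cells were seeded at 2000 cells/well, attached for 10-12 hours, then exposed to compounds for 30-36 hours at 37C before ONE-Glo luminescence.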
KinaseGlo FLuc: Counterscreen for Luciferase (Kinase-Glo TM) Inhibition; Luciferin 4-monooxygenase (Photuris pensylvanica), Q27757; Kinase-Glo luciferase, ATP luminescence, 8 min; Potency, µM (highest dose often 38.3 µM), for the others: at the top dose activity change, negative = inhibition, usual class: inhibitors; actives 0.28% (n = 200,000); note: % is set by controls: 0 for no effect and ±100 for the full control effect; nearly all actives have a fitted effect of over 60% in size
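Compound is pinned into ATP-containing buffer (10 uM ATP, imidazole pH 7.2, 7 mM MgCl2). Kinase-Glo luciferase reagent is then added. Light output is recorded following an 8-min room-temperature incubation.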
* marks the source's active call; other numbers are inactive results. Calls come from the whole dose curve; as a rule, active = well fitted curve in the direction sought with a large enough effect; inconclusive = small, poorly fitted or top-dose-only effect, or another doubt; inactive = no such curve, though single readings can be large; an effect the other way counts as inactive or inconclusive. Potency is the fitted concentration of half-maximal effect.

CCOC(=O)/C(C(C)=O)=C1/OC(=O)c2ccccc21 was read as ELG1 genotoxic -5%, Rab9 promoter act -2%, FLuc counter -1%, NPC1 prom act 1%, SMN2 splice up 6% and KinaseGlo FLuc -1%.
For CCOc1cc(CNCc2cccnc2)ccc1OCC(=O)NC(C)(C)C the results were ELG1 genotoxic -6%, Rab9 promoter act -4%, FLuc counter -1%, NPC1 prom act -3%, SMN2 splice up -15% and KinaseGlo FLuc -1%.
For CCSc1ccc(-c2cccc([N+](=O)[O-])c2)nn1 the results were ELG1 genotoxic inconclusive, Rab9 promoter act 3.2µM*, FLuc counter inconclusive, NPC1 prom act inconclusive, SMN2 splice up inconclusive and KinaseGlo FLuc -1%.
Screening CC(C)c1ccc(C(=O)NN2C(=O)C3CCCCC3C2=O)cc1 (stereo not given) returned ELG1 genotoxic inconclusive, Rab9 promoter act 3.2µM*, FLuc counter 2.1µM*, NPC1 prom act 3.5µM*, SMN2 splice up 11µM* and KinaseGlo FLuc 0%.
`CCC(CC)C(=O)NCCc1cc2cc(C)c(C)cc2[nH]c1=O` gave ELG1 genotoxic -9%, Rab9 promoter act -4%, FLuc counter 0%, NPC1 prom act -5%, SMN2 splice up 15% and KinaseGlo FLuc 2%.
Screening Clc1ccc(OCc2nc(-c3ccc(-n4cccc4)cc3)no2)cc1 returned FLuc counter -2% and SMN2 splice up -4%.
For O=C(CSc1ccc2nnc(-c3ccccn3)n2n1)Nc1ccc(F)cc1F the results were ELG1 genotoxic -3%, Rab9 promoter act -1%, FLuc counter 1% and NPC1 prom act -1%.
For CC(=O)Nc1ccc(C(=O)NCC(=O)OCc2c(F)cccc2Cl)cc1 the results were ELG1 genotoxic 3%, Rab9 promoter act -4%, FLuc counter 19µM*, NPC1 prom act -1%, SMN2 splice up inconclusive and KinaseGlo FLuc 0%.
CCOc1ccc(CNC(=O)c2ccc3nc(Cc4ccc(OC)cc4)oc3c2)cc1OC was read as FLuc counter -14%.
COc1ccc(OCc2ccc(/C=N\NC(=O)c3sccc3C)o2)cc1 was read as ELG1 genotoxic 13%, Rab9 promoter act inconclusive, FLuc counter 27µM* and NPC1 prom act inconclusive.
`COc1cc(OC)cc(C(=O)NCC(=O)OCC(=O)c2cc(C)n(Cc3ccco3)c2C)c1` gave ELG1 genotoxic 0%, Rab9 promoter act -2%, FLuc counter 27µM*, NPC1 prom act -3%, SMN2 splice up -6% and KinaseGlo FLuc -4%.
`COc1ccccc1N1CCN(C(=O)c2ccc(N(C)S(=O)(=O)c3ccccc3)cc2)CC1` gave ELG1 genotoxic -17%, Rab9 promoter act -4%, FLuc counter 1% and NPC1 prom act 0%.
For CC(C)(C)C(=O)NCCc1nc2ccccc2n1CCCCOc1ccc(Cl)cc1 the results were FLuc counter -11% and SMN2 splice up -35%.
Screening O=c1nc(Nc2ccccc2)oc2ccccc12 returned ELG1 genotoxic inconclusive, Rab9 promoter act inconclusive, FLuc counter 17µM* and NPC1 prom act 2.8µM*.
Screening CN1CCc2c(sc(/N=C/c3c[nH]c4ccccc34)c2C#N)C1 returned ELG1 genotoxic inconclusive, Rab9 promoter act 2.8µM*, FLuc counter 1.3µM* and NPC1 prom act 17%.
COc1ccc(C(=O)Nc2ccc(C(=O)OCc3cc(=O)n4nc(C(C)C)sc4n3)cc2)cc1 was read as FLuc counter 3%.

Screening results (PubChem BioAssay)
